Results taken from PubChem BioAssay (Tox21).
Active and inactive are the calls of the source. Calls follow the shape of the dose curve; as a rule, active = well fitted curve in the direction sought with a large enough effect in the repeat runs; inconclusive = weak or mixed curves; inactive = flat fitted curve, though single readings scatter.

Test: qHTS assay to test for compound auto fluorescence at 460 nm (blue) in HepG2 cell free culture (AID 720685)
Conditions: Cell-free culture medium, blue autofluorescence 405/460 nm; series mostly up to 91.3 µM; fluorescence, % of fluorescent control: at the top concentration
Description: U.S. Tox21 Program National Center for Advancing Translational Sciences [NCATS] NIH Chemical Genomics Center [NCGC] U.S. Environmental Protection Agency [EPA] National Institutes of Environmental Health Sciences [NIEHS] National Toxicology Program [NTP] U.S. Food and Drug Administration [FDA] Tox21 Assay Overview: Compound auto fluorescence often interferes with screening of the compound library against various biological targets and signaling pathways. Some of these compounds may have fluorophoric properties. Such properties may interfere with the assay outputs resulting in false positives and/or negatives. To decrease such complications and ensure the compound activities are relevant in terms of biological response, the Tox21 10K compound library was screened for auto fluorescence. From the fluorophores used as reporter signals in our screening assays, the auto fluorescence equivalencies of compounds against three fluorophores have been evaluated: Triamterene, Fluorescein and Rose Bengal sodium for blue, green and red fluorescence, respectively. The fluorescence intensities were measured using Excitation/Emission wavelengths at 405/460nm, 485/535nm and 540/590nm for blue, green and red labels, respectively. This assay includes the blue fluorescence data.
Tox21 Assay Protocol Summary: 5 uL of culture medium (MEM containing 10% FBS) per well was dispensed into black wall/clear bottom 1536-well plates using a Multidrop Combi Dispenser (ThermoFisher Scientific, Waltham, MA). After 23 nL compound or DMSO vehicle was transferred into assay plate by a pintool work station (Kalypsys, San Diego, CA), fluorescence intensities in the assay plates were measured by an Envision (PerkinElmer, Shelton, CT) plate reader using three labels for measuring blue, green and red fluorescence at […] 460, 535 and 590nm respectively.
% is scaled to controls: 0 for no effect and ±100 for the full control effect.

Row | SMILES | fluorescence, % of fluorescent control | Potency
1 | NC1CCN(c2nc3c(cc2F)c(=O)c(C(=O)O)cn3-c2ccc(F)cc2F)C1 (stereo not given) | 0.0003% [at 46 µM] (inactive) | 
2 | CN1CCC(OC(c2ccccc2)c2ccccc2)CC1 | -0.163% [at 18.6 µM] (inactive) | 
3 | CCCCCCCCCC=O | -0.0007% (inactive) | 
4 | Nc1cnn([C@@H]2O[C@H](CO)[C@@H](O)[C@H]2O)c(=O)n1 | -0.051% (inactive) | 
5 | CCCCOC(O)CC (stereo not given) | -0.0102% (inactive) | 
6 | CC(=O)NCCCS(=O)(=O)O |  | inactive
7 | Cc1cccc(C(C)(C)C)c1O | -0.002% (inactive) | 
8 | CC[C@H](C)[C@H](N)C(=O)O | -0.0345% [at 46 µM] (inactive) | 
9 | C[C@H](CCC(=O)O)[C@H]1CC[C@H]2[C@@H]3[C@H](O)C[C@@H]4C[C@H](O)CC[C@]4(C)[C@H]3CC[C@]12C |  | inactive
10 | CC1(C)[C@H]2CC[C@]1(C)[C@H](O)C2 |  | inactive
11 | CC[C@]12CCCN3CCc4c(n(c5ccccc45)C(=O)C1)[C@@H]32 | 0.043% [at 18.6 µM] (inactive) | 
12 | O=C(Cl)c1c(Cl)cccc1Cl | -0.197% [at 95.7 µM] (inactive) | 
13 | CN(C(=O)CCCOc1ccc2[nH]c(=O)ccc2c1)C1CCCCC1 | 0.111% [at 46 µM] (inactive) | 
14 | CCOC(=O)[C@H](CCc1ccccc1)N[C@H]1CCc2ccccc2N(CC(=O)O)C1=O | 7.02% [at 46 µM] (inactive) | 
15 | CC1=CCC(C(C)C)C=C1 (stereo not given) | -0.0528% (inactive) | 
16 | CCCC(=O)OCC | -0.13% (inactive) | 
17 | C1CCC2OC2C1 (stereo not given) | 0.0119% [at 95.7 µM] (inactive) | 
18 | CCCCCCCCCCCCCCCC(=O)OC/C=C(C)/C=C/C=C(C)/C=C/C1=C(C)CCCC1(C)C |  | inactive
19 | CCCCCC/C=C/C=O | -0.0339% (inactive) | 
20 | CN1CCC[C@@H]1c1cccnc1 | 0.0053% [at 46 µM] (inactive) | 

Row | SMILES | fluorescence, % of fluorescent control | Potency
21 | OC(CCN1CCCCC1)(c1ccccc1)C1CCCCC1 (stereo not given) | -0.0591% [at 46 µM] (inactive) | 
22 | C1=Cc2ccccc2C1 | 0.0309% (inactive) | 
23 | CCCCc1cc2ccccc2c(OCCN(C)C)n1 | -0.0015% [at 18.6 µM] (inactive) | 
24 | CCCCCCCCCCCCCCCBr | -0.177% [at 46 µM] (inactive) | 
25 | CCC(C)N(C)C(=O)c1cc2ccccc2c(-c2ccccc2Cl)n1 (stereo not given) | 0.146% (inactive) | 
26 | CCN(CC)CCc1nc(-c2ccccc2)no1 | -0.0109% [at 18.6 µM] (inactive) | 
27 | CC(C)c1cccc(C(C)C)c1NC(=O)NS(=O)(=O)c1cc(C(C)(C)O)co1 | -0.105% (inactive) | 
28 | Cc1c(Cn2ccnc2)c2ccccc2n1CCC(=O)O | 0.0903% [at 46 µM] (inactive) | 
29 | C=C(C)C(=O)OCCOc1ccccc1 | 0.0061% (inactive) | 
30 | c1ccc(OCc2ccc(CCCN3CCOCC3)cc2)cc1 | -0.0323% [at 46 µM] (inactive) | 
31 | CC(C)(C)c1cc(CCC(=O)OCC(COC(=O)CCc2cc(C(C)(C)C)c(O)c(C(C)(C)C)c2)(COC(=O)CCc2cc(C(C)(C)C)c(O)c(C(C)(C)C)c2)COC(=O)CCc2cc(C(C)(C)C)c(O)c(C(C)(C)C)c2)cc(C(C)(C)C)c1O | -0.0085% [at 46 µM] (inactive) | 
32 | CN(C)CCCOc1nn(Cc2ccccc2)c2ccccc12 | -0.0147% [at 18.6 µM] (inactive) | 
33 | CCN(CC)CCNC(C(=O)OCCC(C)C)c1ccccc1 (stereo not given) | 0.0496% [at 46 µM] (inactive) | 
34 | Cl/C(=C\n1cncn1)c1ccc(Cl)cc1Cl | 0.0196% [at 46 µM] (inactive) | 
35 | C=CC[N+]1([C@H]2C[C@H]3[C@@H]4CC[C@H]5C[C@H](OC(C)=O)[C@@H](N6CCCCC6)C[C@]5(C)[C@H]4CC[C@]3(C)[C@H]2OC(=O)CC)CCCCC1 | 4.85% [at 46 µM] (inactive) | 
36 | CCOC(=O)CC(=O)c1cc(F)c(Cl)nc1Cl | 0.0748% [at 95.7 µM] (inactive) | 
37 | NC(=S)N/N=C/c1cccnc1 | -0.0047% [at 46 µM] (inactive) | 
38 | CC(C)NCC(O)COc1ccc(CC(N)=O)cc1 (stereo not given) | -0.0324% (inactive) | 
39 | CCCCCOC(=O)COc1cc(N2C(=O)C3=C(CCCC3)C2=O)c(F)cc1Cl | 0.36% (inactive) | 
40 | CN(C)CCCNCCCN | 0.234% (inactive) | 
